Among the data in PubChem BioAssay AID1645879 (National Center for Advancing Translational Sciences (NCATS), 2021) are Potency values, retold here.

Each structure is given as a SMILES string. Results filed as inconclusive are left out. Where a call stands in place of a potency, no number is given. The source made the active and inactive calls. The call rests on the fitted dose curve; in most records, active means well fitted inhibition curve with a large enough effect; inconclusive means small, poorly fitted or top-dose-only effect; inactive means no such curve, though single readings can be large or run the other way.

This test in a line: Counterscreen qHTS assay for inhibitors of N-terminal methyltransferase 1 (NTMT1): SPKRIA Counterscreen Assay. The conditions noted are these: biochemical qHTS; series mostly up to 99.2 µM. An excerpt: Assay Submitter (PI): Rong Huang Ph.D,
Purdue University, West Lafayette, IN 47907
The N-terminal methytransferase 1 is the first methyltransferase that methylates protein alpha-N-amines and plays an important role in regulating cell mitosis, chromatin interactions and DNA repair. It is observed to be over-expressed in various cancer patient tissues like malignant melanoma and colorectal cancer tissues. Knockdown of NTMT1 in cancer cells causes cell mitotic defects and enhances sensitivity to DNA damaging chemotherapeutics. […] These critical cellular processes in which NTMT1 is implicated, coupled with emerging links to cellular dysfunction, strengthen the inference that NTMT1 is a compelling novel anticancer target. Progress have been made in understanding the molecular properties of NTMT1 and the biological consequences of protein alpha-N-terminal methylation, but there are no specific small molecule probes available for NTMT1 to fully characterize its MTase activity. To address this unmet need, a panel of assay is created and established to enable quantitative high-throughput screening (qHTS) for novel, potent, and selective small molecule NTMT1 inhibitors. Two orthogonal qHTS that use different reagents (ThioGlo vs. MTaseGlo) are developed for primary robotic screening against the NCATS chemical library of more than 400,000 small molecules. Identified inhibitors are reacquired, validated, and further characterized.
MTaseGlo Assay is a luminescence screen that measure the activity of methyltransferases based on the reaction product S-adenosyl homocysteine (SAH). The substrate SAM is converted to SAH upon enzyme activation. MTase-Glo reagent and detection solution convert SAH to ATP and measure the light from the luciferase reaction. Nicotinamide N-methyltransferase (NNMT) is a cystolic enzyme that catalyzes the transfer of a methyl group from the co-factor SAM onto the substrate, nicotinamide (NA) to form 1-methyl-nicotinamide (MNA) and SAH. NNMT MTaseGlo assay is used as a counterscreen to evaluate selectivity of identified inhibitors.
SPKRIA and Ac-RCC-10 control is provided by the Huang laboratory.
PROTOCOL TABLE; SEQUENCE No. (e.g., 1, 2, 3, etc.); […] (e.g., Cells, Incubation, Reagent, etc.); VALUE; DESCRIPTION
1; Reagent; 3 uL; dispense assay buffer.
2; Compound; 23 nL; pin compounds and control into the assay plate.
3; Time; 15 min; room temperature incubation.
4; Reagent; 1 uL; dispensed [4x] substrate or buffer.
5; Time; 30 min; incubate at room temperature.
6; Reagent; 1 uL; dispense MTase-Glo Reagent (R).
7; Time; 30 min; incubate at room temperature.
8; Reagent; 5 uL; dispense [1x] MTase-Glo Detection Solution to allow for ADP to be converted to ATP.
9; Centrifugation; 1,000 RPMs; assay plates were centrifuged.
10; Incubation; 30 min; room temperature.
11; Detection; Luminescence; ViewLux plate reader (clear filter, 10 second exposure).
NOTES (numbers refer to Sequence numbers above; values are from representative experiments)
1; Dispense the assay buffer into Greiner 1536-well black / solid bottom assay plate (Greiner Bio One, Monroe, NC).
2; Pin control inhibitor Ac-RCC1-10 at a final concentration range of 234 nM to 143 uM using a Wako Pin Tool (Wako Automation USA) equipped with a 1536-slotted pin array (Wako Automation, Richmond, VA). Pin compound library into the assay plates (columns 5 - 48) at a final concentration range of 97 nM to 250 uM.
3; Incubate the assay plates at room temperature.
4; Dispense 1 uL of substrate SPKRIA solution (final concentration 1 uM) or 1 uL buffer was added to the wells bringing the final assay volume to 4uL. The assay plate was covered with metal lids.
5; Incubate the assay plate at room temperature.
6; Dispense 1 uL of 5x MTase-Glo Reagent in the assay plate.
7; Incubate at room temperature to allow for SAH to be converted to ADP
8; Dispense 5 uL of 5x MTase-Glo Detection Solution in the assay plate to allow for ADP to be converted to ATP.
9; Assay plates were centrifuged for 15 seconds.
[…]
For orientation: The purpose of a counterscreen is to sort out artefacts and off-target activity.
For `NC(=O)c1ncn([C@@H]2O[C@H](CO)[C@@H](O)[C@H]2O)c1N`, the Potency entry was “inactive”.

`CCC1(C)CC(=O)NC1=O` (stereo not given): the Potency result is “inactive”.

As to `O=c1c2cc3c(cc2nc2sc(Nc4ccccc4)nn12)OCO3`, the Potency result is “inactive”. For `CC(=O)C1CCC2C3CCC4=CC(=O)CCC4(C)C3CCC12C` (stereo not given) the value was “inactive”; for `C[C@]12CC[C@@H]3c4ccc(O)cc4CC[C@H]3[C@@H]1C[C@@H](O)[C@@H]2O`, “inactive”; for `CN(C)CCC=C1c2ccccc2C=Cc2ccccc21`, “inactive”. With `OCc1cccc(-c2noc(-c3ccccc3F)n2)c1` the entry was “inactive”; with `COc1cccc(/C=C/c2nc(C#N)c(NCCN(C)C)o2)c1`, “inactive”. Consider `CC(C)CCNc1ncnc2c1cnn2-c1cccc(Cl)c1`, for which the Potency is 22.4 µM (active). For `Cc1cccc(C(=O)Nc2sc3c(c2C(=O)O)CCCC3)c1` the value was 50.1 µM (active); for `COCCCNc1ncnc2onc(-c3ccc(F)cc3)c12`, 50.1 µM (active); for `CCCNC(=O)CSc1c(CCC)cnc2c1c(=O)n(C)c(=O)n2C`, “inactive”. For `O=c1cc(-c2ccccc2)oc2ccccc12` the value was 112 µM (active); for `O=C(O)c1ccc(-c2noc(-c3cccc(Cl)c3)n2)cc1`, “inactive”.

`CN1CCCN=C1/C=C/c1cccs1`: the Potency result was “inactive”. Take `COc1cccc(C(=O)Nc2nc3c(s2)CCCC3)c1`: the Potency was 50.1 µM (active). For `Cc1cc(C)nc(NC(=S)N2CCN(c3ccncc3)CC2)c1` the value was “inactive”. For `Cc1ccnc(NC(=S)N2CCNCC2)c1` the value was “inactive”. With `Cc1c(Cl)cccc1Nc1nn2c(=O)c3ccccc3nc2s1` the entry was “inactive”; with `c1cncc(-c2ccc3ncnc(NCc4cccs4)c3c2)c1`, 44.7 µM (active); with `CC(C)(C)c1ccc(-c2csc(N3CCC(C(N)=O)CC3)n2)cc1`, “inactive”.

Consider `COc1ccccc1C(=O)Nc1onc2c1CCCC2`, for which the Potency result was “inactive”. With `COc1cc(/C=C\c2ccc(O)cc2)cc(OC)c1` the entry was “inactive”. With `CC[C@H](c1ccc(O)cc1)[C@@H](CC)c1ccc(O)cc1` the entry was “inactive”; with `CC(=O)Nc1sc2c(c1-c1ccc3scnc3c1)CCNC2`, “inactive”. With `Cc1cccc(-n2cnc3cc(C(=O)NC4CCCC4)ccc32)c1` the figure was 44.7 µM (active). Consider `CC(C)c1ccc(Nc2ncnc3c2nc2n3CCCC2)cc1`, for which the Potency was 50.1 µM (active). As to `O=c1[nH]cnc2nc[nH]c12`, the Potency entry was “inactive”. Turning to `CCCn1c(/C=C/c2ccccc2)nc2ccccc21`, the Potency entry is “inactive”. As to `O=C(Nc1noc2ccccc12)c1c(F)cccc1F`, the Potency result was “inactive”. With `Cc1ccc(-n2ncc3c(NCCCN(C)C)ncnc32)cc1Cl` the figure was 44.7 µM (active). As for `Cc1cc2c(s1)c1cnn(Cc3cccc(C)c3F)c(=O)c1n2C`, the Potency entry is “inactive”. For `O=c1cc(-c2ccccc2)oc2ccc(O)cc12` the value was 31.6 µM (active). For `COc1cc(C)c(/C=C/C(C)=C/C=C/C(C)=C/C(=O)O)c(C)c1C` the value was “inactive”. For `Oc1cccc(Nc2cc(-c3ccccc3)ncn2)c1` the value was 39.8 µM (active); for `Clc1ccc2ncc(-c3cccc(NC4CCNC4)n3)n2c1` (stereo not given), “inactive”; for `CN(C)C(=O)c1ccc(-c2cc[nH]c(=O)c2N)cc1`, “inactive”. With `O=c1c(-c2ccc(O)cc2)coc2cc(O)ccc12`, the Potency entry is “inactive”. In the case of `COCCCNC(=O)CSc1c2c(nc3ccc(Cl)cc13)CCCC2`, the Potency entry is “inactive”.

Take `COc1ccc(Nc2ncnc3sc4c(c23)CCCC4)cc1`: the Potency is 20 µM (active).
